Data as given in the supplement of paper PMC10849652.
About 7,900 targets were measured; listed, in parts, are those with a hit and a random draw of the rest. About 0.6% of all pairs of compound and target were hits.

compound: CNC(=O)c1ccc(Nc2ncc(C(F)(F)F)c(NCc3nccnc3N(C)S(C)(=O)=O)n2)cc1 [defactinib]; assay: log2 fold change, soluble protein after heating vs DMSO (PISA); higher = thermal stabilisation; K562 cells, 10 uM, 30 min; active = over 0.2 and 3.5 SD of the protein, either way, in both replicates (recomputed)
Procedure, shortened: (§1)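 K562 cells at 2×10^6 cells/mL were treated for 30 min with 10 μM compound, and aliquots were heated for 3 min over 48°C-58°C before pooling. Extraction used PBS with 0.5% NP-40 at 4°C, and soluble protein was the supernatant after 21,000xg for 90 min, measured by TMTpro 16plex LC-MS/MS with channel sums equalised. Thermal stability values, relative to control samples and from duplicates, are log2 fold changes.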

UniProt P01130, sequence (P01130 whole entry, looked up): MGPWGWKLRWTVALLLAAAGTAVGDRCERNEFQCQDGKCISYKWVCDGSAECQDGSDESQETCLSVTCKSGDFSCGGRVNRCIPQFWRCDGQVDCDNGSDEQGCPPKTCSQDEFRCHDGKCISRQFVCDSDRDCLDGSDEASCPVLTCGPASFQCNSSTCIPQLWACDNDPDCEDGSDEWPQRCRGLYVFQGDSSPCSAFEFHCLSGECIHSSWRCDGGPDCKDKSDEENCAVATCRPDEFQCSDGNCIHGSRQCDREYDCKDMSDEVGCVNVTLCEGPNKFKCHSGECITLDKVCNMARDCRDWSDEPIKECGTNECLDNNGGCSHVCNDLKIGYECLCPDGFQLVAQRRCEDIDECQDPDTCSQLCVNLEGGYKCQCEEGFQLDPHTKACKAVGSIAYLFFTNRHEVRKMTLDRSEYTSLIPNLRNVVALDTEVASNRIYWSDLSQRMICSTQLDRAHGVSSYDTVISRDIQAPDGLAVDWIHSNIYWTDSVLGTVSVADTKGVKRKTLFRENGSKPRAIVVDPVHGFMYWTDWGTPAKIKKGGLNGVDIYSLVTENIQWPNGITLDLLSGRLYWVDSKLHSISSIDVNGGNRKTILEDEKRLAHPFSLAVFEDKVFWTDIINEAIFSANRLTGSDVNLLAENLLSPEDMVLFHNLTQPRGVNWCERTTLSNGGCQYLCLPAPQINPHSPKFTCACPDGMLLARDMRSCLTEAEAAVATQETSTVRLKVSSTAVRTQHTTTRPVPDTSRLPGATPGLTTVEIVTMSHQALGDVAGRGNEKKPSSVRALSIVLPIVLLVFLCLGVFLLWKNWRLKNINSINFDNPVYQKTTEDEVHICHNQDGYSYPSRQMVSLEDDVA
UniProt Q14676, sequence (Q14676 whole entry, looked up): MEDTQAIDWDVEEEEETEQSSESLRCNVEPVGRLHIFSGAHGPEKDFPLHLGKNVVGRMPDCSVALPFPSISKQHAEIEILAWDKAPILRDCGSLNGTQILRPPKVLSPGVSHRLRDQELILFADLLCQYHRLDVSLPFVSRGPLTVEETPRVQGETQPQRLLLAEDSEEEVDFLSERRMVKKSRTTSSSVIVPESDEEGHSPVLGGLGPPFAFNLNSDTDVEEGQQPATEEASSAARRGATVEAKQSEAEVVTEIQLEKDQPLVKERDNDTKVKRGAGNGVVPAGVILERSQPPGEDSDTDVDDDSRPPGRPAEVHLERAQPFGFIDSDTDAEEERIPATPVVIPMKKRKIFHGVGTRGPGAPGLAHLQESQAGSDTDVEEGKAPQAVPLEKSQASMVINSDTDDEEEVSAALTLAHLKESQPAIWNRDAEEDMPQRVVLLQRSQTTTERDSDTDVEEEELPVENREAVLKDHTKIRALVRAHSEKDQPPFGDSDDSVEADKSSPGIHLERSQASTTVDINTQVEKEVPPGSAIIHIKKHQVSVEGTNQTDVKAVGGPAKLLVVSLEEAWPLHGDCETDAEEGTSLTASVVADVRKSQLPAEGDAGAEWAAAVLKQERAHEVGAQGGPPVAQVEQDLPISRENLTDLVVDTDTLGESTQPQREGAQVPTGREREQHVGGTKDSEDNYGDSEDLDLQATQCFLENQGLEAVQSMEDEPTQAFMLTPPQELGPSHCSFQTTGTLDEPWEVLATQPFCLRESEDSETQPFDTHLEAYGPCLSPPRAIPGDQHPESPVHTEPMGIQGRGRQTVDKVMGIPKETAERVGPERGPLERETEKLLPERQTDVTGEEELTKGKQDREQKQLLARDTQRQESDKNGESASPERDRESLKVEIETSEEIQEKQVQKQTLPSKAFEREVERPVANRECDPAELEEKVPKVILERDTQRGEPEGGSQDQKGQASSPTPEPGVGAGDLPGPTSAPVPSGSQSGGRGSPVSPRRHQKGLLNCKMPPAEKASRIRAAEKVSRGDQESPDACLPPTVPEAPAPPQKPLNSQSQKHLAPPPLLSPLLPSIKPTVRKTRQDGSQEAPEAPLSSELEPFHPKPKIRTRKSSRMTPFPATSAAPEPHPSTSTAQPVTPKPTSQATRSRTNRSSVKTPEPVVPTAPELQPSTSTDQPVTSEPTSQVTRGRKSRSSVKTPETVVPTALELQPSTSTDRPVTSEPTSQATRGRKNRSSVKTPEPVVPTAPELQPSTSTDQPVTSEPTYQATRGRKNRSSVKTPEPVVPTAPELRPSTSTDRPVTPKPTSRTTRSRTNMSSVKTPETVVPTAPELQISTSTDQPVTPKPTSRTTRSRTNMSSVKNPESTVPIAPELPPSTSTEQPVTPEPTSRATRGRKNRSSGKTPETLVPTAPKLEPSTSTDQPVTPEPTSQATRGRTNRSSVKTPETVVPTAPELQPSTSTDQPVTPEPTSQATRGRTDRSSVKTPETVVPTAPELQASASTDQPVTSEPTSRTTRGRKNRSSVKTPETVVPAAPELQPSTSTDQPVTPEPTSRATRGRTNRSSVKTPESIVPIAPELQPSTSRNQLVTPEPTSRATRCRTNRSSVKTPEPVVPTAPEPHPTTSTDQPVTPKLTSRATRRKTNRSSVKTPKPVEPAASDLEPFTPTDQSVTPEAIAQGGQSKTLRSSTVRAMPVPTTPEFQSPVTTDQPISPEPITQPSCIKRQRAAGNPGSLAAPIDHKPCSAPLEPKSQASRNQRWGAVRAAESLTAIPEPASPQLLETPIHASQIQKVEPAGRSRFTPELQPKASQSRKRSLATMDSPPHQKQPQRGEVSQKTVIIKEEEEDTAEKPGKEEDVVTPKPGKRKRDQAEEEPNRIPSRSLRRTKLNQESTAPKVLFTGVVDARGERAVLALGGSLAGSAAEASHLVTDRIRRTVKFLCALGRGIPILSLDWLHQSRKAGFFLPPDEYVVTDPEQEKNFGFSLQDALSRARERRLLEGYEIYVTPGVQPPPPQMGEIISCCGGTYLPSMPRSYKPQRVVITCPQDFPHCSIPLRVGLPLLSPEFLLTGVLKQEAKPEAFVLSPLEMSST
UniProt Q9Y2U8, sequence (Q9Y2U8 whole entry, looked up): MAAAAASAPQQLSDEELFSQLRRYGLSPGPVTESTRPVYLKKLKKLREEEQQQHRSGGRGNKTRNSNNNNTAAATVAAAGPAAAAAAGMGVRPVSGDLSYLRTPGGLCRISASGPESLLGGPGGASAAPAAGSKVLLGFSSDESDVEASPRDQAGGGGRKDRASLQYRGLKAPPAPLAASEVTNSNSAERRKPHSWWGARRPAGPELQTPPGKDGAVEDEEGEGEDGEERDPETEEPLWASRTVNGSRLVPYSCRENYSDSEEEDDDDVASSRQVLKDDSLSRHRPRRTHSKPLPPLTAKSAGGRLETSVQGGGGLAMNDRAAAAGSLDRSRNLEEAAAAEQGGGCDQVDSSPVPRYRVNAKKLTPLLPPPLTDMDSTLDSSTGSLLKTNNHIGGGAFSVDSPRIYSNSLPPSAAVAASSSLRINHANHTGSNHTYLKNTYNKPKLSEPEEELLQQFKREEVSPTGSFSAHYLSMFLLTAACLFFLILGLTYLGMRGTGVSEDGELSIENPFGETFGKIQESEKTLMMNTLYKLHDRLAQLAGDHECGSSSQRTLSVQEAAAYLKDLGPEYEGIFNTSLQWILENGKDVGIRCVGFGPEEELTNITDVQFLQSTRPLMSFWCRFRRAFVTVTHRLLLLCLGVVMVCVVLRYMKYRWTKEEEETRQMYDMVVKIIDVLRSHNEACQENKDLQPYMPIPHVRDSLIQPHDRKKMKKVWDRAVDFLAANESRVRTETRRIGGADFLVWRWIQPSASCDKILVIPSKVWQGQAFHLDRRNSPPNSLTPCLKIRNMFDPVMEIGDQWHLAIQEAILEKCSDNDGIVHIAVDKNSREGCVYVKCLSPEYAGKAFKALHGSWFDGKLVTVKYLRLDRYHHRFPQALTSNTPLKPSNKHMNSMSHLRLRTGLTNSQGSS
UniProt O94829, sequence (O94829 whole entry, looked up): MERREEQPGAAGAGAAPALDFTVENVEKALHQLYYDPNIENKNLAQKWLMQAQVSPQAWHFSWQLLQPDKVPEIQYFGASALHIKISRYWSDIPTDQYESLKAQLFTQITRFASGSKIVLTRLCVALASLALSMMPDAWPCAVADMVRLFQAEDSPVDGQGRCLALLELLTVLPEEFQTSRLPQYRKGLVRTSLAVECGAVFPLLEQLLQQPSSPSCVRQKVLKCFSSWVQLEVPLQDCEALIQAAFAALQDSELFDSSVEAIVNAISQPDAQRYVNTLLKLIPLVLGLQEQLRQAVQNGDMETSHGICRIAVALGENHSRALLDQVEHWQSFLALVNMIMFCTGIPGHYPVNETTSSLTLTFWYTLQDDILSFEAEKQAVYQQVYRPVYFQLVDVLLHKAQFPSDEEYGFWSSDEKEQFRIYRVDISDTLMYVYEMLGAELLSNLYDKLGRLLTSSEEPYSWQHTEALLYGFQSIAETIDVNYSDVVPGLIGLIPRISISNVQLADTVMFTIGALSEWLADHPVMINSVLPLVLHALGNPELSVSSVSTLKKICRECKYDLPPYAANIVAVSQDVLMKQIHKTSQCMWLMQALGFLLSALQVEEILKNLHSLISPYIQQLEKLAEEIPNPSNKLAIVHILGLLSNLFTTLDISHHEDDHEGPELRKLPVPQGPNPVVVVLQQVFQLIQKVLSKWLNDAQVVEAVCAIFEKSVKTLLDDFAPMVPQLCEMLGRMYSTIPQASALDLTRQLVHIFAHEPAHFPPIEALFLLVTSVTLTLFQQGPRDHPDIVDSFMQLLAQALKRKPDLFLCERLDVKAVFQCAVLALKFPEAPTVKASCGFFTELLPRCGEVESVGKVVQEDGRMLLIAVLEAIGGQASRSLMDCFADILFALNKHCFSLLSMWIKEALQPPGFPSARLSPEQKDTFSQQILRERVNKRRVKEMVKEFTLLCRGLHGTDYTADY
UniProt Q9H6K1, sequence (Q9H6K1 whole entry, looked up): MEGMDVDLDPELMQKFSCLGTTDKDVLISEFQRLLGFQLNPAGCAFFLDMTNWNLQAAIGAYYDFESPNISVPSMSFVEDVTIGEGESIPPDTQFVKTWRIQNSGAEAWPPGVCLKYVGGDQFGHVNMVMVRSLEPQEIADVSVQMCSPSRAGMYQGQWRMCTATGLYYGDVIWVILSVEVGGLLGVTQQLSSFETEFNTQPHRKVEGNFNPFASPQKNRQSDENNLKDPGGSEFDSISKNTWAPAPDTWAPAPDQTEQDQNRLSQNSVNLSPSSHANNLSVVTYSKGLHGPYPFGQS

Target | log2 fold change
ITM2B (UniProt Q9Y287) | -0.007 (inactive)
IPO13 (UniProt O94829) | -0.04 (inactive)
ILRUN (UniProt Q9H6K1) | -0.036 (inactive)
IRF2BPL (UniProt Q9H1B7) | -0.038 (inactive)
LDLR (UniProt P01130) | -0.033 (inactive)
LUC7L3 (UniProt O95232) | -0.113 (inactive)
MAP2K7 isoform 4 (UniProt O14733) | -0.012 (inactive)
MDC1 (UniProt Q14676) | -0.012 (inactive)
MAP2K1 (UniProt Q02750) | -0.011 (inactive)
MARK3 (UniProt P27448) | -0.176 (inactive)
KIF21A isoform 4 (UniProt Q7Z4S6) | 0.016 (inactive)
LEMD3 (UniProt Q9Y2U8) | -0.111 (inactive)
KDM5D isoform 3 (UniProt Q9BY66) | -0.357 (inactive)
IK (UniProt Q13123) | 0.013 (inactive)
KLC2 (UniProt Q9H0B6) | -0.13 (inactive)
INPP5B (UniProt P32019) | 0.112 (inactive)

compound: CNCc1ccc(-c2[nH]c3cc(F)cc4c3c2CCNC4=O)cc1 [rucaparib]; assay: as above
Procedure, shortened: as §1

Target | log2 fold change
LTV1 (UniProt Q96GA3) | 0.074 (inactive)
LMNB1 (UniProt P20700) | -0.035 (inactive)
LNPK (UniProt Q9C0E8) | -0.015 (inactive)
LDAH isoform 2 (UniProt Q9H6V9) | -0.004 (inactive)
IL27RA (UniProt Q6UWB1) | -0.03 (inactive)
KIF2C (UniProt Q99661) | 0.019 (inactive)
LAMP2 (UniProt P13473) | -0.055 (inactive)
LMNB2 (UniProt Q03252) | -0.085 (inactive)
MAP1LC3B2 (UniProt A6NCE7) | 0.004 (inactive)
METAP1D (UniProt Q6UB28) | -0.074 (inactive)
LIMD1 (UniProt Q9UGP4) | -0.008 (inactive)
MED17 (UniProt Q9NVC6) | 0.109 (inactive)
KIF3A (UniProt Q9Y496) | 0.292 (inactive)
IKZF1 (UniProt Q13422) | -0.026 (inactive)
KSR1 (UniProt Q8IVT5) | -0.044 (inactive)
MAIP1 (UniProt Q8WWC4) | -0.039 (inactive)
LPGAT1 (UniProt Q92604) | 0.036 (inactive)
LTO1 (UniProt Q8WV07) | 0.03 (inactive)
LARP4 isoform 4 (UniProt Q71RC2) | 0.257 (inactive)
IMMP1L (UniProt Q96LU5) | -0.039 (inactive)

Target | log2 fold change
LRBA (UniProt P50851) | -0.01 (inactive)
LMBRD2 (UniProt Q68DH5) | 0.003 (inactive)
MAP2K2 (UniProt P36507) | -0.039 (inactive)
ITM2B (UniProt Q9Y287) | 0.007 (inactive)
IPO13 (UniProt O94829) | -0.016 (inactive)
ILRUN (UniProt Q9H6K1) | 0.037 (inactive)
IRF2BPL (UniProt Q9H1B7) | 0.015 (inactive)
LDLR (UniProt P01130) | 0 (inactive)
LUC7L3 (UniProt O95232) | -0.008 (inactive)
MAP2K7 isoform 4 (UniProt O14733) | 0.036 (inactive)
MDC1 (UniProt Q14676) | 0.082 (inactive)
MAP2K1 (UniProt Q02750) | -0.049 (inactive)
MARK3 (UniProt P27448) | -0.016 (inactive)
KIF21A isoform 4 (UniProt Q7Z4S6) | 0.109 (inactive)
LEMD3 (UniProt Q9Y2U8) | 0.027 (inactive)
KDM5D isoform 3 (UniProt Q9BY66) | 0.067 (inactive)
IK (UniProt Q13123) | 0.198 (inactive)
KLC2 (UniProt Q9H0B6) | 0.001 (inactive)
INPP5B (UniProt P32019) | 0.066 (inactive)

compound: CNc1nc(-c2ccc3c(N)n[nH]c3c2)cc(N2C[C@@H](C(=O)NC3CCCCC3)CC[C@H]2C)n1; assay: as above
Procedure, shortened: as §1

Target | log2 fold change
LTV1 (UniProt Q96GA3) | 0.081 (inactive)
LMNB1 (UniProt P20700) | -0.095 (inactive)
LNPK (UniProt Q9C0E8) | -0.045 (inactive)
LDAH isoform 2 (UniProt Q9H6V9) | -0.043 (inactive)
IL27RA (UniProt Q6UWB1) | 0.065 (inactive)
KIF2C (UniProt Q99661) | 0.064 (inactive)
LAMP2 (UniProt P13473) | -0.088 (inactive)
LMNB2 (UniProt Q03252) | -0.073 (inactive)
MAP1LC3B2 (UniProt A6NCE7) | -0.015 (inactive)
METAP1D (UniProt Q6UB28) | 0.04 (inactive)
LIMD1 (UniProt Q9UGP4) | -0.01 (inactive)
MED17 (UniProt Q9NVC6) | 0.031 (inactive)
KIF3A (UniProt Q9Y496) | 0.037 (inactive)
IKZF1 (UniProt Q13422) | -0.029 (inactive)
KSR1 (UniProt Q8IVT5) | 0.038 (inactive)
MAIP1 (UniProt Q8WWC4) | -0.04 (inactive)
LPGAT1 (UniProt Q92604) | -0.187 (inactive)
LTO1 (UniProt Q8WV07) | 0.073 (inactive)
LARP4 isoform 4 (UniProt Q71RC2) | 0.059 (inactive)
IMMP1L (UniProt Q96LU5) | -0.102 (inactive)

Target | log2 fold change
LRBA (UniProt P50851) | -0.023 (inactive)
LMBRD2 (UniProt Q68DH5) | -0.037 (inactive)
MAP2K2 (UniProt P36507) | -0.021 (inactive)
ITM2B (UniProt Q9Y287) | 0.091 (inactive)
IPO13 (UniProt O94829) | -0.109 (inactive)
ILRUN (UniProt Q9H6K1) | 0.049 (inactive)
IRF2BPL (UniProt Q9H1B7) | -0.045 (inactive)
LDLR (UniProt P01130) | -0.065 (inactive)
LUC7L3 (UniProt O95232) | -0.048 (inactive)
MAP2K7 isoform 4 (UniProt O14733) | -0.001 (inactive)
MDC1 (UniProt Q14676) | 0.119 (inactive)
MAP2K1 (UniProt Q02750) | -0.005 (inactive)
MARK3 (UniProt P27448) | -0.069 (inactive)
KIF21A isoform 4 (UniProt Q7Z4S6) | 0.077 (inactive)
LEMD3 (UniProt Q9Y2U8) | 0.039 (inactive)
KDM5D isoform 3 (UniProt Q9BY66) | -0.078 (inactive)
IK (UniProt Q13123) | -0.059 (inactive)
KLC2 (UniProt Q9H0B6) | 0.051 (inactive)
INPP5B (UniProt P32019) | 0.043 (inactive)
